Compound activity: PubChem BioAssay, ICCB-Longwood Screening Facility, Harvard Medical School
This is one part of a sample in which hits are shown more often than they occur.
HCMV NEC inh – inhibitors of HCMV UL50-UL53 interaction, biochemical, HTRF; actives 0.15% (n = 190,000); inhibition, % (no concentration beside the values); normalized percent inhibition; in the data active = inhibition above about 27%, passing the limit was not always enough
Sa growth inh – S. aureus growth inhibition at 42 and 30 °C, primary screen, LtaS inhibitor project, RN4220, two temperatures; OD600, 20 h, 42 °C; stronger effect = lower value; relative growth, % (test concentration not listed); actives 0.53% (n = 170,000); AID 720641, 2013;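 active = relative growth at most 50% at the other temperature and 20+ points below 30 °C, or under 10% at both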
Sa helicase inh – inhibitors of S. aureus replicative helicase, primary screen, biochemical, fluorescence unwinding readout; AID 485395, 2010; inhibition, % (test concentration not listed); actives 0.05% (n = 120,000); replicative DNA helicase (DnaC/DnaB), Staphylococcus aureus; purified S. aureus helicase, fluorescence unwinding assay; in the data active = inhibition above about 25%, passing the limit was not always enough
Numbers stand for hits; i = inactive; nt = no result shown.

SMILES	HCMV NEC inh	Sa growth inh	Sa helicase inh
CC(C)(CNC(=O)Nc1ccc(Cl)c(Cl)c1)N1CCOCC1	i	-0.6	i
N#CSCC(=O)c1cccs1	i	1.0	i
CN1CCC(N(C)Cc2cc(=O)oc3cc4c(cc23)CCC4)CC1	i	0.3	i
Cc1cc2occ(CC(=O)OC(C)C(=O)NC3(C#N)CCCCC3)c2cc1C (stereo unspecified)	i	i	i
Cc1ccc(OC(=O)c2cc(-c3ccc4c(c3)OCCO4)on2)cc1C	i	2.2	nt
CC(=C\c1ccccc1)/C=C1/SC(=S)N(C2CCCCC2)C1=O	nt	i	i
O=C(/C=C/c1ccccc1)OCC(=O)N1CCc2ccccc2C1	i	i	i
Cc1ccc2c(c1)c1c3n2CC(O)CN=C3CCC1 (stereo unspecified)	i	i	i
COc1ccccc1-c1nnc(C2CCN(C(=O)c3ccc(F)cc3F)CC2)o1	i	nt	nt
Cc1ccc(-c2c(CN3CCN(C)CC3)csc2C)cc1	i	6.2	i
Cc1ccc(S(=O)(=O)Nc2ccccc2SCc2cc(=O)n3cc(C)ccc3n2)cc1	i	nt	nt
Oc1c(Br)cc(Br)c2cccnc12	i	nt	nt
CC1(C)CC2CC(C)(CN2c2nc(N)c3c(N)nc4c(c3c2C#N)CC(=O)N4C2CCCC2)C1 (stereo unspecified)	i	i	i
CSc1ccc(Cl)c(C(=O)N2CCc3ccccc32)c1	i	i	i
CCC(C)S(=O)(=O)c1oc(-c2ccc(F)cc2)nc1S(=O)(=O)c1ccc(F)cc1 (stereo unspecified)	i	15	nt
O=C(NCCc1ccc(Cl)cc1)c1ccc(CS(=O)Cc2cccc(Cl)c2)o1 (stereo unspecified)	nt	7.4	nt
Cc1noc2ncnc(N3CCC(C(=O)N4CCN(C(=O)c5ccco5)CC4)CC3)c12	i	i	i
CCN(CC)C(=O)COc1ccc2c(CC(=O)O)coc2c1	i	i	i
Cc1sc2ncnc(Nc3ccc(F)c(Cl)c3)c2c1S(=O)(=O)N1CCCCC1	i	nt	nt
Cc1ccc(S(=O)(=O)CCC(=O)c2ccc(O)cc2O)cc1	i	-0.2	i
CCCCOC(=O)c1ccc(NC(=O)c2cc(=O)c3ccccc3o2)cc1	i	i	nt
Cc1ccc(C)c(N2CCN(C(=O)CN3C(=O)c4ccccc4Sc4ncccc43)CC2)c1	i	nt	nt
CCN(CC)C(=O)CN1C(=O)c2ccccc2Sc2ccc(C(=O)OCC3CCCO3)cc21 (stereo unspecified)	i	nt	nt
CCCCOc1ccc(C(=O)N2CCCCC2CCN2CCOCC2)cc1 (stereo unspecified)	i	i	nt
O=c1ccsn1Cc1ccccc1	i	-0.8	i
SMILES	HCMV NEC inh	Sa growth inh	Sa helicase inh
O=C(CCN1CCOCC1)c1ccc(O)cc1	i	i	nt
CCn1nccc1C1CCCN1S(=O)(=O)c1cc(OC)ccc1OC (stereo unspecified)	i	nt	nt
CC1(C)CC(=O)C(C2(O)C(=O)c3ccccc3C2=O)C(=O)C1	82	i	i
Cc1c(Sc2ccc(Cl)cc2)cnn1C(=O)NC(C)C	i	i	nt
CN1/C(=C/c2cccc[n+]2C)C=Cc2ccccc21	nt	i	54.0
CC(C=C1C(=O)NC(=O)NC1=O)c1ccccc1 (stereo unspecified)	61.5	i	nt
Cc1cccc(Nc2nc3nonc3nc2Cl)c1	i	-0.4	i
CCC(C)S(=O)(=O)c1oc(-c2ccc(F)cc2)nc1S(=O)(=O)c1ccc(C)cc1 (stereo unspecified)	i	i	i
NC(=O)N/N=C/c1ccc(-c2ccc(Cl)cc2)o1	i	i	i
COc1ccc(NC(=O)CN2C(=O)C(C)(C)c3cc(S(=O)(=O)N4CCCC4)ccc32)cc1OC	i	nt	nt
Cn1cc(/C=C2\C(=O)Nc3ccc(S(N)(=O)=O)cc32)c2ccccc21	i	nt	nt
CC1CCc2c(sc3ncn(CC(=O)N4CCCC4)c(=O)c23)C1 (stereo unspecified)	i	i	i
CC(OC(=O)c1ccco1)C(=O)Nc1ccccc1-c1ccccc1 (stereo unspecified)	i	i	i
Cc1cc(O)ccc1-n1c(=O)c2cc3c(=O)n(-c4ccc(O)cc4C)c(=O)c3cc2c1=O	nt	i	i
Cc1nn(CC(=O)c2ccc(Br)cc2)c(N)[n+]1C	i	nt	i
O=C(Nc1ccc(F)cc1)Oc1ccccc1N1CCOCC1	i	i	i
Clc1ccccc1C(c1ccccc1)(c1ccccc1)n1ccnc1	i	0.2	nt
CSc1cccc(-c2nnc(NC(=O)c3ccc4c(c3)OCCO4)o2)c1	nt	7.7	nt
CCCCS(=O)(=O)c1oc(-c2cccs2)nc1S(=O)(=O)c1ccc(F)cc1	i	i	nt
O=C1c2ccccc2C(=O)c2c1oc1c3c(ccc21)OCN(CCCn1ccnc1)C3	i	5.8	i
O=c1ccc2ccc(OCc3nn[nH]n3)cc2o1	i	nt	nt
CCOc1ccc(/C=C2\SC(=S)N(CCC(=O)NC3=NCCS3)C2=O)cc1	i	nt	nt
CC(C)c1ccc(NC(=O)CSc2ncn[nH]2)cc1	i	i	i
CC(=O)N1CCN(c2ccc(Oc3ccc(C(F)(F)F)cn3)cc2)CC1	i	i	i
O=C(OCCN1CCCC1=O)c1cccs1	i	i	i
SMILES	HCMV NEC inh	Sa growth inh	Sa helicase inh
O=C(c1cc(-c2ccncc2)n(-c2ccc(F)cc2)n1)N1CCN(c2ccc(Cl)cc2)CC1	i	nt	nt
CS(=O)c1sc(C(=O)OCc2ccccc2)c2c1C(=O)CC(C)(C)C2 (stereo unspecified)	i	-0.7	nt
O=C1OC(c2ccccc2)=C/C1=C/c1ccc(Cl)cc1	nt	i	i
CC1COc2c(N3CCN(C)CC3)c(F)cc3c(=O)c(C(=O)N4CCN(c5ncccn5)CC4)cn1c23 (stereo unspecified)	i	i	i
Cc1ccc(S(=O)(=O)CCC(=O)O)cc1	i	i	i
Cc1[nH]c(C(=O)Nc2ccc(F)c(Cl)c2)c(C)c1S(=O)(=O)N1CCCCC1	i	nt	nt
OCC1OC(Oc2ccccc2)C(O)C(O)C1O (stereo unspecified)	i	i	nt
Cc1cccc(OC(=O)c2cc(-c3ccc(C)c(C)c3)on2)c1	i	0.8	nt
Cc1cc(C(=O)COC(=O)c2cc(S(C)(=O)=O)ccc2Cl)c(C)n1C	i	i	i
CCCCn1c(SCC(=O)C(C#N)c2nc(C)cs2)nc2cc(S(N)(=O)=O)ccc21 (stereo unspecified)	i	i	i
CN1/C(=C\C(=O)CSCCO)C(C)(C)c2ccccc21	i	-0.5	i
Cc1ccc(Cl)cc1NC(=O)CC(O)(C(F)(F)F)C(F)(F)F	i	-0.8	i
CC1(C)CC(=O)C2=C(C1)Nc1ccccc1N(C(=S)Nc1ccccc1)C2c1ccco1 (stereo unspecified)	i	i	i
CCCCS(=O)(=O)c1oc(-c2ccc(F)cc2)nc1S(=O)(=O)c1ccc(C)cc1	i	4.8	nt
CCCCCS(=O)(=O)c1oc(-c2cccs2)nc1S(=O)(=O)c1ccc(C)cc1	i	i	nt
CC(C)Oc1nsnc1N1CCOCC1	i	i	i
Cc1ccc(CN(C)Cc2cc(=O)oc3cc4c(cc23)CCC4)o1	i	i	i
O=C1c2ccccc2C(=O)c2c1oc1c3c(ccc21)OCN(CCC1=CCCCC1)C3	i	7.0	i
Cc1ccc(O)c(C(=O)c2cnn3c(N)nnc3c2)c1	51	i	i
